Several values for one entry are separate records, joined by “and”; a condition that tells them apart may be missing. Equal values may be shown once. Compounds without any hit were thinned out: in the full panel of roughly 83,000, 20% have a hit.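 Cell lines were cultured in 96-well plates, exposed to a single compound concentration, and assessed for percent growth 48 hours later.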 Unmarked numbers belong to inactive results. Activity calls are given as the source filed them. Rule for the calls: active = growth percent below 10; inactive = the rest.

The assay deals with MDA-MB-468 breast. Kind of assay: NCI-60 one-dose screen, 48 h (100 = growth as untreated, 0 = no growth, -100 = all killed). As to conditions: 10 µM unless noted.
As for `Cc1cc(C)nc(C)c1.[Cl][Hg][Cl]`, the growth is 113%.
For the compound `CC(=O)[O][Hg][c]1nc2c(c(=O)n(C)c(=O)n2C)n1C`, the growth was 102%.
To `CCC(O)(CN)c1ccccc1` (stereo not given) belongs 101%; to `Nc1c(Br)cc([N+](=O)[O-])cc1[N+](=O)[O-]`, 95.5%.
The figure for `O=[N+]([O-])c1cc[n+]([O-])c2ccccc12` is -60.4% (active).
Take `O=C1NC(=O)C(=C/C=C/c2ccccc2)C(=O)N1`: the growth is 44.2%.
In the case of `CCOC(=O)CCC(NC(=O)C(Cc1ccc(N(CCCl)CCCl)cc1)NC=O)C(=O)OCC` (stereo not given), the growth was -89.3% (active).
To `C[C@@]12CCCc3coc(c31)C(=O)c1cc3c(cc12)C(=O)C1=C(NCCS1(=O)=O)C3=O` belongs -65.6% (active).
To `CCCCOC(=O)c1ccccc1C(=O)O.CCCCOC(=O)c1ccccc1C(=O)O.[Cu+2]` belongs 103%; to `CC1=C2C(=C[C@@](C)(COS(C)(=O)=O)[C@@H]2O)C(=O)[C@](C)(O)C12CC2`, -54.8% (active).
The figure for `CNC(=O)Oc1ccc2c(c1)OCO2` is 94.6%.
Regarding `CC(C)CCC1(CCCl)C(=O)NC(=O)NC1=O`, the growth was 90.1%.
To `CC[C@H](C)[C@H](NC(=O)[C@H]1CCCCN1C)C(=O)N(C)[C@H](CCc1nc(C(=O)N[C@@H](Cc2ccccc2)C[C@H](C)C(=O)O)cs1)C(C)C` belongs 36.1%; to `CC1CN1CCCCN1CC1C` (stereo not given), 101%.
To `O=c1[nH]c(=O)[nH]c(=O)[nH]1` belongs 146%.
The figure for `O=S(=O)(O)c1ccc(-c2ccc([As](=O)(O)O)cc2)cc1` is 105%; for `COc1ccc(N)cc1OC` it is 109%; for `C[C@]12CCc3sc(Nc4ccc(F)cc4F)nc3C1=CC[C@@H]1[C@@H]2CC[C@]2(C)C(=O)CC[C@@H]12` it is 23.3%.
Consider `C#Cc1ccc2c(c1)C(c1ccccc1)=NCC(=O)N2C`, for which the growth is 20.8%.
The figure for `O=C(CC1(O)C(=O)Nc2ccc(Br)cc21)c1ccc(C(=O)NCC2CCC3(CC2)OOC2(CCCCC2)OO3)cc1` (stereo not given) is 48.7%.
For the compound `O=C(N/N=C/c1ccc([N+](=O)[O-])o1)c1cc([N+](=O)[O-])cc([N+](=O)[O-])c1O`, the growth is 92.1%.
`CC(=O)O[C@@H]1C2=C(C)C3(CC3)[C@@](C)(O)C(=O)C2=C[C@@]1(C)CO`: the growth is -54% (active).
Consider `C[N+]1(CC#CC[N+]2(C)CCCC2)CCCC1`, for which the growth was 98.6%.
In the case of `O=C1NC(=O)C(=Cc2ccccc2)C(=O)N1`, the growth was 96.4% and 115%.
To `CC(=O)O[C@H](C[C@H](C(C)C)N(C)C(=O)[C@@H](NC(=O)[C@H]1CCCCN1C)C(C)C)c1cccc(C(=O)N[C@@H](Cc2ccccc2)C[C@H](C)C(=O)O)n1` belongs 20.9%.
To `Cn1c(O)c(N=O)c(=O)n(C)c1=O` belongs 112% and 106%; to `CNC(=O)Oc1ccccc1-c1ccccc1`, 113%.
To `O=c1[nH]c2ccc([N+](=O)[O-])cc2c(=O)o1` belongs 108%.
`N/C(=N\N=C\c1ccc(-c2ccccc2)cc1)N[N+](=O)[O-]`: the growth is 20%.
To `C=C1[C@@H](C)[C@H]2[C@H](Cc3ccccc3)NC(=O)[C@]23[C@@H](O)/C=C/[C@@](C)(O)C(=O)[C@@H](C)C/C=C/[C@H]3[C@@H]1O` belongs -39% (active); to `O=NN(c1ccccc1)c1ccccc1`, 95%; to `Cc1cc(C(C)(C)C)ccc1O`, 99.3%.
The figure for `C/C=C(/C)C(=O)O[C@H]1CC[C@@]2(C)[C@@H]3CC[C@H]4[C@]5(O)C[C@H](O)[C@@]6(O)[C@@H](CN7C[C@@H](C)CC[C@H]7[C@@]6(C)O)[C@]5(O)C[C@@]42O[C@@]13O` is 106%.
The figure for `C[C@H](O)CCC(=O)c1ccoc1` is 98.7%.
For `O=C(Nc1ccc(Br)cc1)c1cc(Br)cc(Br)c1O`, the growth is -23.3% (active).
The figure for `Fc1c[c-]c(-c2ccccn2)c(F)c1.[CH3-].[Pt+2].c1ccc([PH+](c2ccccc2)c2ccccn2)cc1` is -21.7% (active); for `Clc1ccc2nnnn2n1` it is 35.6%; for `O=C(Nc1ccc(O)cc1)C(Cl)(Cl)Cl` it is 95.2%.
The figure for `COC1=CC(=O)O[C@@H](/C=C/c2ccc3c(c2)OCO3)C1` is 103%.
The figure for `CCOc1cc(C=C(C#N)C#N)cc(Br)c1O` is 119%.
